Test results: PubChem BioAssay (NCATS)
Records with an inconclusive call do not appear. Calls of active or inactive are those of the source. Unless noted, the call rests on the fitted dose curve.

Experiments:
[1] = qHTS for Inhibitors of the Functional Ribonucleoprotein Complex (vRNP) of Lassa (LASV) Arenavirus: LASV Primary Screen - GLuc reporter signal (AID 1347082; calls by dose curve; tested in HEK293 reporter line; further: nearly all actives have a fitted effect of over 60% in size)
[2] = qHTS for Inhibitors of the Functional Ribonucleoprotein Complex (vRNP) of Lassa (LASV) Arenavirus: Viability assay - alamar blue signal for LASV Primary Screen (AID 1347083; calls by dose curve; tested in HEK293 reporter line; further: nearly all actives have a fitted effect of over 80% in size)
[3] = qHTS for Inhibitors of the Functional Ribonucleoprotein Complex (vRNP) of Lymphocytic Choriomeningitis Arenaviruses (LCMV): Viability assay - alamar blue signal for LCMV Primary Screen (AID 1347085; calls by dose curve; tested in HEK293 reporter line; further: nearly all actives have a fitted effect of over 80% in size)
[4] = molecular target: Nucleoprotein (Lymphocytic choriomeningitis virus (strain Armstrong)) (UniProt P09992); test: qHTS for Inhibitors of the Functional Ribonucleoprotein Complex (vRNP) of Lymphocytic Choriomeningitis Arenaviruses (LCMV): LCMV Primary Screen - GLuc reporter signal (AID 1347086); further: nearly all actives have a fitted effect of over 70% in size

Measured: Potency
Further: series mostly up to about 57 µM.

Chain of Nucleoprotein (Lymphocytic choriomeningitis virus (strain Armstrong)) (P09992 whole entry, looked up): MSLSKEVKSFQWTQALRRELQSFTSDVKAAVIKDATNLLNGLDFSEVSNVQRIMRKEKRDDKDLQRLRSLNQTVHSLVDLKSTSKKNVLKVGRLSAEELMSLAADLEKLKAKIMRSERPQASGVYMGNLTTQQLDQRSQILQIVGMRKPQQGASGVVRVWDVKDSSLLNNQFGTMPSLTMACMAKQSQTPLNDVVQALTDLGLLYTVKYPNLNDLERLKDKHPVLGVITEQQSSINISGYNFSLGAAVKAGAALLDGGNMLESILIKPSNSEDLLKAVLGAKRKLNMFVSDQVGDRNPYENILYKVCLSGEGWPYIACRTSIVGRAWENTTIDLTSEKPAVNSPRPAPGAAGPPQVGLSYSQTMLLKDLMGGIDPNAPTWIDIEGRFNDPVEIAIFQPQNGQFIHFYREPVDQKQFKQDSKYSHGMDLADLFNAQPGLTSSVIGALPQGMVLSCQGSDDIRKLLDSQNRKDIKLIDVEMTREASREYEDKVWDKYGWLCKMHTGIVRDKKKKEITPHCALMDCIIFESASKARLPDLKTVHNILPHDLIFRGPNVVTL

CCCCCCCCCCCCSCCOCCO
inactive: all assays above

CC(=O)[C@H]1CC[C@H]2[C@@H]3C=CC4=CC(=O)CC[C@@]4(C)[C@@H]3CC[C@]12C
inactive: all assays above

O=c1c(-c2ccc(O)cc2)coc2cc(O)cc(O)c12
inactive: all assays above

CN(C)CCN1CCN(c2cccc(Cl)c2)C1=O
inactive: all assays above

Nc1ccc(C(=O)O)c(O)c1
inactive: all assays above

CN(C)CCc1c[nH]c2ccc(Cn3cncn3)cc12
inactive: all assays above

CCCC(=O)O[C@]1(C(=O)COC(=O)CC)CC[C@H]2[C@@H]3CCC4=CC(=O)CC[C@]4(C)[C@H]3[C@@H](O)C[C@@]21C
inactive: all assays above

NC(=O)c1ncn([C@@H]2O[C@H](CO)[C@@H](O)[C@H]2O)c1O
inactive: all assays above

C/C(=N\O)[C@@H](C)NCC(C)(C)CN[C@H](C)/C(C)=N/O
inactive: all assays above

Nc1ccc(O)cc1
inactive: all assays above

COC(=O)c1cc(Cl)c(NC(C)=O)cc1OC
inactive: all assays above

COc1ccc(Cc2cnc(N)nc2N)cc1OC
inactive: all assays above

c1ccc2sc(SN3CCOCC3)nc2c1
inactive: all assays above

c1ccc2sc(SSc3nc4ccccc4s3)nc2c1
inactive: all assays above
